Drawing on PubChem BioAssay (NCI), this text covers growth for 8 compounds.

The panel holds about 83,000 compounds, 20% with a hit somewhere; the sample as a whole holds those more often.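 Testing used 96-well plates and a 48-hour single-concentration exposure. Example: -40 means 40% of the starting cells died.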 Values without a mark were called inactive. Activity calls are given as the source filed them. How the source made its calls: active means growth percent below 10; inactive means the rest.

Common to all, as to test: NCI-60 one-dose screen, 48 h (100 = growth as untreated, 0 = no growth, -100 = all killed)
Assay [1] deals with SK-MEL-2 melanoma. The note with it: 10 µM.
Assay [2] deals with EKVX NSCLC. The conditions noted are these: 10 µM unless noted.
Assay [3] relates to SN12C renal. The conditions noted are these: 10 µM unless noted.
Assay [4] has as its system UO-31 renal. The conditions noted are these: 10 µM unless noted.
Assay [5] deals with TK-10 renal. The conditions noted are these: 10 µM unless noted.
Assay [6] has as its system ACHN renal. The conditions noted are these: 10 µM unless noted.
Assay [7] deals with CAKI-1 renal. The conditions noted are these: 10 µM unless noted.
For assay [8], the system named is A498 renal. The note with it: 10 µM unless noted.
In assay [9] the test system is CCRF-CEM leukemia. The note with it: 10 µM unless noted.
The subject of assay [10] is MOLT-4 leukemia. The conditions noted are these: 10 µM unless noted.
Assay [11] relates to SR leukemia. The conditions noted are these: 10 µM unless noted.
Assay [12] concerns RPMI-8226 leukemia. The note with it: 10 µM unless noted.
Assay [13] has as its system OVCAR-8 ovarian. The note with it: 10 µM unless noted.
Assay [14] deals with OVCAR-5 ovarian. The conditions noted are these: 10 µM unless noted.
The subject of assay [15] is OVCAR-4 ovarian. The conditions noted are these: 10 µM unless noted.
In assay [16] the test system is SK-OV-3 ovarian. The conditions noted are these: 10 µM unless noted.
Assay [17] relates to IGROV1 ovarian. The conditions noted are these: 10 µM unless noted.
The subject of assay [18] is OVCAR-3 ovarian. The conditions noted are these: 10 µM unless noted.
The test system of assay [19] is HS 578T breast. The note with it: 10 µM.
The test system of assay [20] is NCI/ADR-RES ovarian. The note with it: 10 µM unless noted.

As to `COc1cnc2c(c1)C(=O)c1c-2n(CCCN2CCOCC2)c(=O)c2cc(Cl)ccc12`, the growth is 92.1% in assay [1]; 54.2% in assay [2]; 21.6% in [3]; 13.8% in assay [4]; 83.1% in assay [5]; 6.75% (active) in [6]. For the same compound, the growth was 18.3% in assay [7]; -2.15% (active) in assay [8]; 1.33% (active) in [9]; -17.8% (active) in [10]; 7.63% (active) in assay [11]; 9.78% (active) in assay [12]. The growth in assay [13] was 32.8%; in assay [14] it was 69.1%; in [15], 41.6%; in [16] it was 10.7%; in [17] it was 43.2%; in [18] it was 25.8%. Further, the growth in [19] was 79.2%; in assay [20], 19.2%.
`C=CCC(=O)N[C@H](/C=C/C(=O)O)Cc1ccc(-c2cc(Cl)cc(Cl)c2)cc1`: the growth in [1] was 101%; in [2] it was 95.9%; in assay [3] it was 100%; in [4], 81%; in assay [5], 104%; in assay [6] it was 102%. For the same compound, the growth in assay [7] was 86.3%; in assay [9], 102%; in assay [10], 91.2%; in [11] it was 82%; in assay [12], 96.6%; in [13] it was 92.7%. The growth in assay [14] is 92%; in assay [15], 98.6%; in [16] it was 87.3%; in [17], 114%; in assay [18], 108%; in [19], 97%. Moreover, the growth in [20] was 107%.
Turning to `C=C1C(=O)O[C@H]2[C@H]1CC/C(Cn1cc(-c3cc(C)c(C)cc3C)nn1)=C\CC[C@@]1(C)O[C@@H]21`, the growth in assay [1] is -12.9% (active); in [2], -79.9% (active); in assay [3] it was -34.6% (active); in assay [4] it was -98.3% (active); in assay [5] it was -98.9% (active); in assay [6] it was -86.7% (active). The growth was -93.7% (active) in assay [7]; -13.8% (active) in assay [9]; -19.2% (active) in assay [10]; -5.15% (active) in assay [11]; -24.6% (active) in assay [12]; -55.9% (active) in assay [13]. In addition, the growth in [14] is -45.6% (active); in [15], -94.3% (active); in [16], 76.2%; in [17] it was -63.9% (active); in [18], -95.2% (active); in assay [19] it was 11.6%.
As to `C=C1C[C@H](O)[C@H](Br)C(C)(C)[C@@]12CCC(C)=C(Cl)C2`, the growth in assay [1] is 6.3% (active); in assay [2], 13.5%; in [3], 22.6%; in assay [4] it was 37.1%; in [5] it was 31%; in assay [6], 24.2%. The growth in [7] was 16.3%; in assay [9] it was 21.6%; in assay [10], -8.16% (active); in [11] it was 5.02% (active); in assay [12], -18.2% (active); in assay [13] it was 29%. Further, the growth is 43.3% in assay [14]; 27.3% in assay [15]; 12.1% in assay [16]; 40.1% in assay [17]; 35.2% in assay [18]; 22.3% in assay [19]. Further, in [20], the growth was 22.1%.
As for `COc1ccc(CCCc2c3[n+](cc4c(OC)c(OC)ccc24)CCc2cc4c(cc2-3)OCO4)cc1`, the growth in [1] is 60.1%; in assay [2] it was 78.3%; in [3], 69%; in assay [4], 93.2%; in assay [5] it was 66.4%; in assay [6] it was 96.2%. Moreover, the growth in assay [7] is 98.3%; in assay [9], 64.7%; in assay [10], 76.8%; in [11], 37.6%; in assay [12], 20.5%; in assay [13] it was 48.1%. The growth is 86.6% in [14]; 54.5% in assay [15]; 77.5% in assay [16]; 53.9% in assay [17]; 30% in [18]; 97.2% in assay [19]. Also, the growth in assay [20] was 93.7%.
In the case of `CCc1nc2cc(/C=C/C(=O)NO)ccc2c(=O)n1CCc1ccc(F)cc1`, the growth is 49.1% in assay [1]; 38.5% in [2]; 0.812% (active) in assay [3]; -15.5% (active) in [4]; -12.3% (active) in assay [5]; -26.5% (active) in assay [6]. Also, the growth in assay [7] is 0.0916% (active); in assay [8] it was -26.2% (active); in [9], 2.06% (active); in assay [10], -3.04% (active); in [11], 10.7%; in assay [12] it was 6.42% (active). Moreover, the growth in [13] is 5.85% (active); in [14], 25.7%; in assay [15], 25.4%; in assay [16], -16.3% (active); in [17], 28%; in [18] it was -13.5% (active). The growth in assay [19] was 52.6%; in [20], 4.25% (active).
Consider `COC(=O)CC[C@@H](C)[C@H]1CC[C@H]2C3CC[C@@H]4C[C@@H]5CC[C@]4(C)[C@@]3(O5)[C@H](Br)[C@@H](Br)[C@]12C` (stereo partly drawn), for which the growth in assay [1] is 93%; in assay [2] it was 84.8%; in assay [3] it was 98.1%; in assay [4], 93.7%; in assay [5], 97.7%; in assay [6], 96.8%. For the same compound, the growth was 80.3% in assay [7]; 95.6% in assay [9]; 76% in assay [10]; 82.6% in assay [11]; 88.5% in [12]; 97.8% in assay [13]. Also, the growth in assay [14] is 102%; in [15] it was 85.5%; in assay [16], 80.2%; in assay [17] it was 103%; in [18] it was 101%; in assay [19], 112%. In assay [20], the growth was 103%.
For the compound `CCN(CC)Cc1cc(Nc2cc(C(F)(F)F)c(C#N)c3nc4ccccc4n23)ccc1O`, the growth in assay [1] was 4.36% (active); in assay [2], 15.8%; in [3], 5.86% (active); in [4], -17.4% (active); in assay [5], 10.6%; in assay [6], 4.68% (active). For the same compound, the growth in [7] was 6.96% (active); in assay [8] it was -14.2% (active); in assay [9], 5.56% (active); in [10], 4.11% (active); in [11] it was 12.8%; in assay [13] it was 9.84% (active). For the same compound, the growth was 31% in [14]; 14.2% in [15]; -10.8% (active) in assay [16]; 28.9% in [17]; 10.9% in assay [18]; 22.8% in [19]. In assay [20], the growth is 6.79% (active).
